# Target: Solute carrier family 2, facilitated glucose transporter member 1 (Homo sapiens) (UniProt P11166)
# Experiment: ST_JUDE_LEISH: Cytotoxicity at 2uM final concentration against transgenic Leishmania Mexicana promastigotes LmGLUT1 that are glucose transport deficient and complemented with the human glucose transporter GLUT1. Activity is measured by DNA content using SYBR green in vitro
# Format: functional
# Solute carrier family 2, facilitated glucose transporter member 1 (Homo sapiens), sequence (P11166 whole entry): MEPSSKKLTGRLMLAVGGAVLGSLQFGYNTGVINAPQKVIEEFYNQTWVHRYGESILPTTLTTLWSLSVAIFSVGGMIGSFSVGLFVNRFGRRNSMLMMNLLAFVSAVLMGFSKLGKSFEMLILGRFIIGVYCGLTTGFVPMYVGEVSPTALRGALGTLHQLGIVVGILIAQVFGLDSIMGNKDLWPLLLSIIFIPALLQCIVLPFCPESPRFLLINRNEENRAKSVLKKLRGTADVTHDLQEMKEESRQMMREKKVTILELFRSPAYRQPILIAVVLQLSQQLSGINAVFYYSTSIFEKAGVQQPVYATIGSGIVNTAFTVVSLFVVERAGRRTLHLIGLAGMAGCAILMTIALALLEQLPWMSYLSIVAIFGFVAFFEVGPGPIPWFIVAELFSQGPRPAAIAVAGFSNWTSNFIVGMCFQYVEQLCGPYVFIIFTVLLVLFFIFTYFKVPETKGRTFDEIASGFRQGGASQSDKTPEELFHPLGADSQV
row,SMILES,inhibition [%]
1,COC(=O)c1cccc(NC(=O)NC2CCN(c3ccnc(Nc4ccc(OC)cc4)n3)C2)c1 (centres undefined),0.29
2,O=C(Nc1nc(-c2ccccn2)cs1)c1ccc(Br)s1,-1.89
3,Cc1cccc2nc(-c3cccc(-c4ccc(NC(=O)NCc5cccc(F)c5)cc4)c3)[nH]c12,-1.1
4,Cc1nc(C(C)Nc2nncc(-c3ccc(Cl)cc3)n2)cs1 (centres undefined),1.13
5,CC(NC(=O)NC1CCC(CCN2CCCc3ccccc32)CC1)c1cccc2ccccc12 (centres undefined),0.93
6,N=C(N)c1ccc(C(=O)Nc2cccc(C(=N)N)c2)cc1,-0.57
7,N#Cc1ccc(-c2ccc(C(=O)NCCCCN3CCC(n4cnc5ccccc54)CC3)cc2)cc1,3.46
8,Fc1cccc(COc2ccc(Nc3ncnc4sc(C#CC5CCCCN5)cc34)cc2Cl)c1 (centres undefined),3.03
9,COc1ccc(-c2cccc(NC(=O)c3cccc(C#N)c3)c2)cc1CN1CCCC1,12.1
10,Oc1ccc2[nH]c(-c3ccc(F)cc3F)nc2c1CN1CCC(O)(c2ccccc2)CC1,-0.28
11,Cc1[nH]c2ccc(O)cc2c1C1CCN(CCCCCNC(=O)/C=C/c2ccc(Cl)c(Cl)c2)CC1,0.59
12,Cn1cccc1C(=O)Nc1cccc(-c2nn3ccccc3c2-c2ccnc(Nc3ccc4c(c3)OCCO4)n2)c1,4.74
13,COc1ccccc1CNc1ccnc(N2CC(Oc3ccc(F)cc3)C2)n1,-2.09
14,COc1cc(C=Cc2ccc3ccccc3n2)cc(Br)c1OCC(=O)N(C)C,6.85
15,Cc1cccc2nc(-c3cccc(-c4ccc(NC(=O)CN5CCOCC5)cc4)c3)[nH]c12,4.78
16,CCOc1ccc2nc3cc([N+](=O)[O-])ccc3c(N)c2c1,6.85
17,CCN(CCCN1CCCCC1)c1cc(C)nc(Nc2ccc(OC)cc2)n1,-2.3
18,COc1cc2ccccc2c(OC)c1CNCCCCCCNCc1c(OC)cc2ccccc2c1OC,11.1
19,COc1ccc2nc3cc(Cl)ccc3c(NCCCN3CCNCC3)c2c1,3.27
20,O=C(Nc1ccc2ccccc2c1)N(CCCn1ccnc1)Cc1csc(-c2ccc(CNCc3ccccc3)cc2)n1,-0.95

row,SMILES,inhibition [%]
1,CCn1c(Cc2ccccc2)nnc1Sc1ccc([N+](=O)[O-])c(C#N)c1,5.75
2,O=S(=O)(NCCN1CCCC1)c1ccc(-c2ccccc2CNC2Cc3ccccc3C2)cc1,66.1
3,CS(=O)(=O)c1ccc2c(c1)CCN(CCC1CCC(NC(=O)C(=Cc3ccc(Cl)cc3Cl)c3ccc(-c4ccccc4)cc3)CC1)CC2 (centres undefined),-0.33
4,Cc1ccc(NC(=S)N2CCCN(CCCCCNC(=O)/C=C/c3ccc(Cl)c(Cl)c3)CC2)cc1Cl,-0.25
5,Cc1ccc(Nc2ccnc3ccc(C(F)(F)F)cc23)cc1O,4.92
6,CN1CCCC1CCNCc1ccc(-c2ccc(CNCCc3ccccc3)cn2)cc1 (centres undefined),1.95
7,Cc1ccc2[nH]c(Nc3ccc(Nc4nc5cc(C)ccc5[nH]4)c(C)c3)nc2c1,0.87
8,COc1ccc(S(=O)(=O)N2CCCc3ccc(Br)cc32)cc1N1CCN(C(=O)C(Cl)(Cl)Cl)CC1,2.54
9,O=C(c1ccc(Cl)cc1)N1CCCC(C(=O)N(Cc2nnc(-c3ccccc3Cl)o2)C2CC2)C1 (centres undefined),0.11
10,CCCCCCN1CCC(NCc2cccc(-n3ccnc3)c2)CC1,8.02
11,C[C@@H]1CC[C@H](NC(=O)[C@H](CC2CCCC2)NC(=O)N2CCNCC2)C(=O)CN1S(=O)(=O)c1ccccn1,1.44
12,NC1CCN(Cc2cccc(-c3ccc(-c4nc5cc(C(F)(F)F)ccc5[nH]4)cc3)c2)C1 (centres undefined),0.52
13,COc1ccc(NC(=O)[C@H](Cc2ccccc2)Nc2cc(C)nc(Nc3ccccc3)n2)cc1,12.3
14,c1ccc2c(c1)cc(CNCCCN1CCN(CCCNCc3cc4ccccc4c4ccccc34)CC1)c1ccccc12,-0.37
15,O=C(/C=C/c1ccc(Cl)c(Cl)c1)NCCCCCN1CCCN(C(=S)Nc2ccc(Cl)cc2)CC1,1.38
16,CCC1(CC)CN(c2ccccc2)c2ccc(O)cc2S(=O)(=O)C1CC(C)C (centres undefined),0.72
17,COc1ccc(Nc2ncc3c(-c4cccc(NC(=O)c5ccc(N)cc5)c4)c[nH]c3n2)cc1OC,9.74
18,COC(=O)CCCCCOc1cc(Cc2cnc(N)nc2N)cc(OC)c1OC,-0.5
19,O=C(NCCCCN1CCC(c2ccc3c(c2OCCCO)CCCC3)CC1)c1ccc(-c2ccc(C(F)(F)F)cc2)c(CO)c1,-0.96

# Reference: ChEMBL document CHEMBL3433997, “St. Jude Leishmania screening dataset” (2016)
